# According to ChEMBL document CHEMBL4513216, “Probing the Open Global Health Chemical Diversity Library for Multistage-Active Starting Points for Next-Generation Antimalarials” (ACS Infect Dis, 2020):
# Screen size: about 69,000 compounds; about 8,600 (12%) showed an effect of 50% or more. The full list was thinned out, with strong results kept by preference.
# Test system: Plasmodium berghei
# Experiment: Screen against P. berghei liver stage (PbLuc), transformed with Luciferase, at 10uM
# Format: functional, HepG2
# Details: tested at 10 uM
row,SMILES,INHIBITION [%]
1,COc1ccc(C)cc1CN1CCCC1Cn1nc(C)nc1C (stereo not drawn),25.3
2,Cc1nc(O)c2nnn(C[C@H]3CCCN3C(=O)c3ccccc3F)c2n1,28
3,CC(CNC(=O)Nc1ccc(C#N)cc1)N1CCc2ccccc21 (stereo not drawn),40.1
4,CNC(=O)c1cc(-c2ccccc2)nc2ncnn12,49
5,Cc1cnc(N2CC[C@@H]3CN(Cc4ccncc4)CCO[C@@H]3C2)nc1,-15.3
6,CN(C)CCO[C@@H]1CC[C@H]2[C@H]1OCCN2C(=O)c1ccc(F)cc1,42.1
7,Cc1nc(CN2CCCC(N(C)CCc3cccs3)C2)no1 (stereo not drawn),3.47
8,COc1cccc(N2CCC(CNC(=O)NCc3ccco3)C2)c1 (stereo not drawn),-51
9,CC(C)(C)c1ncc(C(=O)NCCNC(=O)c2ccco2)s1,-21.5
10,CCn1c(N)nc2cc(C(=O)NCc3cccc(C)c3C)cnc21,-25.7
11,Cn1ccc(NC(=O)Cc2ccccc2F)n1,57.1
12,Fc1cnc(N2C[C@H]3CCC[C@@]3(COc3ccccn3)C2)nc1,76.6
13,Cc1nc(N)cc(C2CN(C(=O)c3cscn3)CCO2)n1 (stereo not drawn),35
14,Cc1nc(Nc2cnccn2)cc(C2CCN(c3ncccn3)C2)n1 (stereo not drawn),-17.7
15,CCOc1cc(CNCc2nc(C)cc(=O)[nH]2)c(Cl)cc1OC(C)C,39.6
16,CCc1ccc(C(=O)N2CCCn3nnc(Cn4cccn4)c3C2)cc1,52.3
17,Cc1ncsc1CN1CC[C@H]2OCC[C@@]2(C(=O)NC(C)C)C1,11.1

row,SMILES,INHIBITION [%]
1,Cc1ccn(-c2cccc(C(=O)N3CCCC(n4ccnc4C)C3)c2)n1 (stereo not drawn),44.8
2,Cn1ccnc1CN1CC[C@@H](NS(C)(=O)=O)[C@@H]1Cc1ccccc1,45.1
3,CCC[C@H]1CN(C(=O)c2cc(-c3cccs3)n(C)n2)C[C@@H]1N,29.7
4,CC(Cn1cccn1)NC(=O)Nc1ccccn1 (stereo not drawn),-4.16
5,CCn1cc(NC(=O)C(C)n2ncc(Cl)c2C)c(C(=O)OC)n1 (stereo not drawn),6.83
6,COCc1cc(N(C)CCC(O)c2ccccc2)n2nccc2n1 (stereo not drawn),-27.3
7,COc1ccc(-c2c(C)nn3c(=N)c(C#N)n[nH]c23)cc1OC,85
8,COc1c(C2CCCN2Cc2nccn2C)c(C)nn1C (stereo not drawn),22.8
9,CN(CCc1ccccc1)Cc1cc(C(=O)N2CCSCC2)no1,40.5
10,CCN1CC(C(=O)NCc2nn(CC)c3ccccc23)CCC1=O (stereo not drawn),65
11,CN(C)CCNC(=O)c1ccc(S(=O)(=O)N[C@@H]2CCNC2)cc1,87.9
12,CCOc1ncccc1CNC(=O)Nc1cc(C)nn1C,-19.6
13,Cc1nc(C(C)Nc2nc3c(s2)c(C)nn3C)n[nH]1 (stereo not drawn),52.1
14,Cc1ccc(CN2CCCC(c3cncc(C)n3)C2)cn1 (stereo not drawn),-6.3
15,CNc1cnc(CC2COCCN(Cc3cccc(C)n3)C2)cn1 (stereo not drawn),3.48
16,O=C(c1ccncc1Cl)N1CCN(Cc2ccco2)C(CCO)C1 (stereo not drawn),16.2
